# Columns and labels:
# Assay in all cases: DAPPL (digital affinity profiling via proximity ligation, sequencing); 10 mM Tris-HCl pH 7.5, 50 mM NaCl, 1 mM DTT, 4% glycerol, room temperature, 30 min; GST-TFs on glutathione beads, 16-mer random dsDNA library, 0.1% formaldehyde crosslink after washing; high values mean tight binding
# FLI1 = target: T1, FLI1 (Homo sapiens, UniProt Q01543 1-452); conditions: protein: recombinant; tags: N-terminal GST; dsDNA, one strand shown
# T1 sequence: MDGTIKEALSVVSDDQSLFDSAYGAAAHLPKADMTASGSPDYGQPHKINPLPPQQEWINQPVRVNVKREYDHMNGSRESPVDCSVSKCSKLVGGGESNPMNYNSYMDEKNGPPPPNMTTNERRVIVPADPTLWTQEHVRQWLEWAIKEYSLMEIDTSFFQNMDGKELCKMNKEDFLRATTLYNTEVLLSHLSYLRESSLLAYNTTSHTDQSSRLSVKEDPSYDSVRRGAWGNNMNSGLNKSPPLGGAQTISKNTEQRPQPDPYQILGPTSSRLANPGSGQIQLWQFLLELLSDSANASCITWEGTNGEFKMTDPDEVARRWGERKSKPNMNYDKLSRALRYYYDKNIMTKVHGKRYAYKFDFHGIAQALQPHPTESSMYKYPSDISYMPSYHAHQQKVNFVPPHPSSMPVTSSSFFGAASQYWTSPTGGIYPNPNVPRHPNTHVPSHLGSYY
# Procedure, shortened: (§1)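 A tag-only sample was pooled with DNA-barcoded human transcription factors that had been expressed in yeast as GST fusions and captured on glutathione beads. The pools were incubated for 30 min at room temperature with 200 nmole of a random double-stranded 16-mer DNA library in Tris/NaCl/DTT/glycerol buffer, then washed, crosslinked with 0.1% formaldehyde, proximity-ligated (BsaI/T4 ligase, 1 h, 37 °C), PCR-amplified and sequenced on an Illumina NextSeq500. Binding signal is each hexamer's read frequency for a factor divided by its frequency for the tag-only sample.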
# ELK1 = target: T2, ELK1 (Homo sapiens, UniProt P19419 1-428); conditions: protein: recombinant; tags: N-terminal GST; dsDNA, one strand shown
# T2 sequence: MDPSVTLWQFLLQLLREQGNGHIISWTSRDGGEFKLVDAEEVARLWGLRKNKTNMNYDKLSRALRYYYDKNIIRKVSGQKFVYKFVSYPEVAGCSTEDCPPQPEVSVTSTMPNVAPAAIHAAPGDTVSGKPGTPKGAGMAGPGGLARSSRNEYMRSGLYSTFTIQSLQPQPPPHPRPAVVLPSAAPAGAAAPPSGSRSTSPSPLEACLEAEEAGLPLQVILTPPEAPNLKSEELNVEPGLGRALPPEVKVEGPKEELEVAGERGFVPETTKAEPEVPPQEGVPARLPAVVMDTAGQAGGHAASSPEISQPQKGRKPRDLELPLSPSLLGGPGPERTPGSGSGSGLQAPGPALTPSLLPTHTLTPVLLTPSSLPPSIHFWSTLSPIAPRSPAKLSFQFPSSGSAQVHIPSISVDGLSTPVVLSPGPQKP
# Procedure, shortened: as §1
# GABPA = target: T3, GABPA (Homo sapiens, UniProt Q06546 1-454); conditions: protein: recombinant; tags: N-terminal GST; dsDNA, one strand shown
# T3 sequence: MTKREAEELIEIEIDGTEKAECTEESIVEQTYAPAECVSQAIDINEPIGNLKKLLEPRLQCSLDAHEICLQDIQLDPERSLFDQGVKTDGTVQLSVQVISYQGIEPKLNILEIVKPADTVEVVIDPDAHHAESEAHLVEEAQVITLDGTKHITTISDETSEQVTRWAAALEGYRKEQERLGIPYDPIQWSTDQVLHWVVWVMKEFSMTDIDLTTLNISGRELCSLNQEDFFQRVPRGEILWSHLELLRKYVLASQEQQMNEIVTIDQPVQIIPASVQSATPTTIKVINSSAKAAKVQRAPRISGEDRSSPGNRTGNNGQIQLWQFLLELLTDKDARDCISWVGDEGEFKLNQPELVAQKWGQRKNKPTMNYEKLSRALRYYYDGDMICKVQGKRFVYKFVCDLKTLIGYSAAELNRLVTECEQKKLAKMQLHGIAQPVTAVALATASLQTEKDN
# Procedure, shortened: as §1
# ERG = target: T4, ERG (Homo sapiens, UniProt P11308 1-479); conditions: protein: recombinant; tags: N-terminal GST; dsDNA, one strand shown
# T4 sequence: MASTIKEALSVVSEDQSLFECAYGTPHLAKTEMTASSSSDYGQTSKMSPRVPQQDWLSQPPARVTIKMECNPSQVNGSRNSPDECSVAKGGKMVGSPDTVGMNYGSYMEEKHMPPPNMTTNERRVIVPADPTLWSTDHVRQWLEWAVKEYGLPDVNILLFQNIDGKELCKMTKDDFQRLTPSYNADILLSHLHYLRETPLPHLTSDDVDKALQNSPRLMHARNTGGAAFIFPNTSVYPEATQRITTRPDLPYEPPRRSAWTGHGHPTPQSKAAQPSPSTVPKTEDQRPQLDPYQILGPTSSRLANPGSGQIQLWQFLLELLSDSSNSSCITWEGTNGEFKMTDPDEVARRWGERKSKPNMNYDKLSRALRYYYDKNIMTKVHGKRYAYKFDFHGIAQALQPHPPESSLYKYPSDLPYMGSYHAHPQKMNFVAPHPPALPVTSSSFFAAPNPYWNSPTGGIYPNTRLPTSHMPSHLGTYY
# Procedure, shortened: as §1
# ELF1 = ELF1 (Homo sapiens, UniProt P32519 1-619); conditions: protein: recombinant; tags: N-terminal GST; dsDNA, one strand shown
# Procedure, shortened: as §1
# EHF = target: T5, EHF (Homo sapiens, UniProt Q9NZC4 1-300); conditions: protein: recombinant; tags: N-terminal GST; dsDNA, one strand shown
# T5 sequence: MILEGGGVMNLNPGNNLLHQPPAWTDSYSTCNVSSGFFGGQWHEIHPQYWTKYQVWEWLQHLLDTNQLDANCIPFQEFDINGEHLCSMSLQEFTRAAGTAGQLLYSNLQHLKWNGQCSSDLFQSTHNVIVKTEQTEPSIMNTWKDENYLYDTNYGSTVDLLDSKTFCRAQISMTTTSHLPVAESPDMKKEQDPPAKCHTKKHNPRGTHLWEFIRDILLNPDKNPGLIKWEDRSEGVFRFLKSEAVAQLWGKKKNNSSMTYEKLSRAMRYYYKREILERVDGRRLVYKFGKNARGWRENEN
# Procedure, shortened: as §1
# SPI1 = SPI1 (Homo sapiens, UniProt P17947 1-270); conditions: protein: recombinant; tags: N-terminal GST; dsDNA, one strand shown
# Procedure, shortened: as §1
# SPIB = SPIB (Homo sapiens, UniProt Q01892 1-262); conditions: protein: recombinant; tags: N-terminal GST; dsDNA, one strand shown
# Procedure, shortened: as §1
# FEV = target: T6, FEV (Homo sapiens, UniProt Q99581 1-238); conditions: protein: recombinant; tags: N-terminal GST; dsDNA, one strand shown
# T6 sequence: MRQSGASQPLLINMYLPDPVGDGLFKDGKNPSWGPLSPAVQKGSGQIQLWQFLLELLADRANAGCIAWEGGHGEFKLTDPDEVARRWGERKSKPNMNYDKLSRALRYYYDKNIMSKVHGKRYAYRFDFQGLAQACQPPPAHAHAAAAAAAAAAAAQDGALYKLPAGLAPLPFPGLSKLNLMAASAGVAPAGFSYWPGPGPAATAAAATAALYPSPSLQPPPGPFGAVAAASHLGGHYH
# Procedure, shortened: as §1
# ETV5 = ETV5 (Homo sapiens, UniProt P41161 1-510); conditions: protein: recombinant; tags: N-terminal GST; dsDNA, one strand shown
# Procedure, shortened: as §1
# HSF1 = HSF1 (Homo sapiens, UniProt Q00613 1-529); conditions: protein: recombinant; tags: N-terminal GST; chain copies: 3; dsDNA, one strand shown
# Procedure, shortened: as §1
# SPIC = target: T7, SPIC (Homo sapiens, UniProt Q8N5J4 1-248); conditions: protein: recombinant; tags: N-terminal GST; dsDNA, one strand shown
# T7 sequence: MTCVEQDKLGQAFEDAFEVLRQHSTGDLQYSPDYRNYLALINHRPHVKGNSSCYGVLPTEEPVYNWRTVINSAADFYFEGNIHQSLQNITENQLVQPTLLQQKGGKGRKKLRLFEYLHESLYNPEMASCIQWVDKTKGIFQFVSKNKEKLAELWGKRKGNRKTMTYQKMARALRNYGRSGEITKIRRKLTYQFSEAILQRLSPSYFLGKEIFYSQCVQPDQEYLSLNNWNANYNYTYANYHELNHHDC
# Procedure, shortened: as §1
# ELF4 = ELF4 (Homo sapiens, UniProt Q99607 1-663); conditions: protein: recombinant; tags: N-terminal GST; dsDNA, one strand shown
# Procedure, shortened: as §1
# ELK4 = target: T8, ELK4 (Homo sapiens, UniProt P28324-2 1-405); conditions: protein: recombinant; tags: N-terminal GST; dsDNA, one strand shown
# T8 sequence: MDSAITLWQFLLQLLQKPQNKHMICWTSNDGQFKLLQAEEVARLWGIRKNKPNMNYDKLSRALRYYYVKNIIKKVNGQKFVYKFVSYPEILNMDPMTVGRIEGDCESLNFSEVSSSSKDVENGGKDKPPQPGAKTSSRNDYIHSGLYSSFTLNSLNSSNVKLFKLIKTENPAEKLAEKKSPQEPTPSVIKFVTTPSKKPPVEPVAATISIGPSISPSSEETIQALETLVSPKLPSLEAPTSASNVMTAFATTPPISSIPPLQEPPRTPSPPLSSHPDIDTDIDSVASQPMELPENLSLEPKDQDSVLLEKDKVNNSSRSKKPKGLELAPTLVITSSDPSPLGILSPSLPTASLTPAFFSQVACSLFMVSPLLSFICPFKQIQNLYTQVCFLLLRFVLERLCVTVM
# Procedure, shortened: as §1
# ETV2 = target: T9, ETV2 (Homo sapiens, UniProt O00321 1-342); conditions: protein: recombinant; tags: N-terminal GST; dsDNA, one strand shown
# T9 sequence: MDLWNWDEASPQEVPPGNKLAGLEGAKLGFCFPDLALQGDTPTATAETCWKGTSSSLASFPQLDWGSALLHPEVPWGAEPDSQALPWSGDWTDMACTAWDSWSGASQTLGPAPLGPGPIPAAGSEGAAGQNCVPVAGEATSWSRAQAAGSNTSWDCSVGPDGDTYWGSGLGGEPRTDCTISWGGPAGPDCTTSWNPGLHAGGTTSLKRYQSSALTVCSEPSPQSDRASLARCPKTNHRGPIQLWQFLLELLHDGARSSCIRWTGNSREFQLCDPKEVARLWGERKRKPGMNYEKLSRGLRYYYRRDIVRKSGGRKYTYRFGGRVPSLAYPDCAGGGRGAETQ
# Procedure, shortened: as §1
# ELF3 = target: T10, ELF3 (Homo sapiens, UniProt P78545 1-371); conditions: protein: recombinant; tags: N-terminal GST; dsDNA, one strand shown
# T10 sequence: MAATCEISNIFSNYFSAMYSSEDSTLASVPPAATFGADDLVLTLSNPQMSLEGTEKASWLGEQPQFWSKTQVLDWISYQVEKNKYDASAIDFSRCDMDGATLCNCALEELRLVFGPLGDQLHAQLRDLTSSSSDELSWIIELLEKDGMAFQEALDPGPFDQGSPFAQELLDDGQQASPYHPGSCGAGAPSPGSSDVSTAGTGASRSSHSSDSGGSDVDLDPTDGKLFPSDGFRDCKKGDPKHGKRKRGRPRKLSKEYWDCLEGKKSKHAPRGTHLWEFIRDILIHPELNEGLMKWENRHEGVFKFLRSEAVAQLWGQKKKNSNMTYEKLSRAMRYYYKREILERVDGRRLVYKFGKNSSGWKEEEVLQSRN
# Procedure, shortened: as §1
# ETV1 = ETV1 (Homo sapiens, UniProt P50549 1-477); conditions: protein: recombinant; tags: N-terminal GST; dsDNA, one strand shown
# Procedure, shortened: as §1
# Chain of ETV1 (P50549 whole entry): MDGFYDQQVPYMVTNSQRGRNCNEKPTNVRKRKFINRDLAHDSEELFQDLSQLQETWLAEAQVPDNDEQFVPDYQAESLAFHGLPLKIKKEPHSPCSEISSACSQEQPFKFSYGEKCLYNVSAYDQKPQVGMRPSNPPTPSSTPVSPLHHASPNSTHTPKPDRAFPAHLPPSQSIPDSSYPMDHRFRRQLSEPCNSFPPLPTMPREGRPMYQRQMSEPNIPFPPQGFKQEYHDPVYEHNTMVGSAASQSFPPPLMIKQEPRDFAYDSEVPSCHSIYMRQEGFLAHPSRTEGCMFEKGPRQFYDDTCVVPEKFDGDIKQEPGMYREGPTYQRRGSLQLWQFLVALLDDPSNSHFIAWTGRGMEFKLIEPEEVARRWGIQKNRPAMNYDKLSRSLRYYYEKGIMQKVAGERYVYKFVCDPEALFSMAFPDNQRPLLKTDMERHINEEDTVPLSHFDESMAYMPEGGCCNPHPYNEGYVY
# Chain of ELF1 (P32519 whole entry): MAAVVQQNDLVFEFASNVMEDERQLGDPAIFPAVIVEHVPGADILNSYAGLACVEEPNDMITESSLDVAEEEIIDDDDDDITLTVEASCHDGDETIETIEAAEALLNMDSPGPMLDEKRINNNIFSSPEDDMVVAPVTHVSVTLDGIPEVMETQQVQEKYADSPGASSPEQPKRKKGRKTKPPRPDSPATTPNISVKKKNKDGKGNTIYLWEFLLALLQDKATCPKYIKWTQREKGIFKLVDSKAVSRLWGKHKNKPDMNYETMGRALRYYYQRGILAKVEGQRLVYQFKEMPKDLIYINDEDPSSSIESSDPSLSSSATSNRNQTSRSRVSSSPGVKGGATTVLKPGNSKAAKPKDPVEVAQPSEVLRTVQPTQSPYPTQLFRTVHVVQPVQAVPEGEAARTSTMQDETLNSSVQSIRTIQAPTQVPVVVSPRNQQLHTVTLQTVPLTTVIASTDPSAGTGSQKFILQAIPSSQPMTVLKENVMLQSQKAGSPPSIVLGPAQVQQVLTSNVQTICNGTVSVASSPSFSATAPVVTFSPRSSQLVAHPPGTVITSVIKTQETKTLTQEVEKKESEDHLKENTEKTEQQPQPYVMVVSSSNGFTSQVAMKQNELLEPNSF
# Chain of ELF4 (Q99607 whole entry): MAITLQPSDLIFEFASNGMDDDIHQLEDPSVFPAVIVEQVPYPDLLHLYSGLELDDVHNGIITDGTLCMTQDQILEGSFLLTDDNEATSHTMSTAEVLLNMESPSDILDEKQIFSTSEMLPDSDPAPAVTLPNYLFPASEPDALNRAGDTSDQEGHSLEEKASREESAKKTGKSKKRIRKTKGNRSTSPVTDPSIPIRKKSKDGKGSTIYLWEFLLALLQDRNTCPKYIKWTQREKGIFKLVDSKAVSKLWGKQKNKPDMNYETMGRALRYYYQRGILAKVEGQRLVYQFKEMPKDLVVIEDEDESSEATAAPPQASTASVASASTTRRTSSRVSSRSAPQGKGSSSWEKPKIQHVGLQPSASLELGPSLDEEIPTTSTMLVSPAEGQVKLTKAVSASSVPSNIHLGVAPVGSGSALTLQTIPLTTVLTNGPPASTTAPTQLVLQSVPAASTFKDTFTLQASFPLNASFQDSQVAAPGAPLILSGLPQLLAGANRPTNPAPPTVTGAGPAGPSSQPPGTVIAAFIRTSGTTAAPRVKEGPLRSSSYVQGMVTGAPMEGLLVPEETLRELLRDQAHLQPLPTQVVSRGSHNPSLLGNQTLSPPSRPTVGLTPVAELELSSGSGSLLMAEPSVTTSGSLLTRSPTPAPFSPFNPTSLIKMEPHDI
# Chain of HSF1 (Q00613 whole entry): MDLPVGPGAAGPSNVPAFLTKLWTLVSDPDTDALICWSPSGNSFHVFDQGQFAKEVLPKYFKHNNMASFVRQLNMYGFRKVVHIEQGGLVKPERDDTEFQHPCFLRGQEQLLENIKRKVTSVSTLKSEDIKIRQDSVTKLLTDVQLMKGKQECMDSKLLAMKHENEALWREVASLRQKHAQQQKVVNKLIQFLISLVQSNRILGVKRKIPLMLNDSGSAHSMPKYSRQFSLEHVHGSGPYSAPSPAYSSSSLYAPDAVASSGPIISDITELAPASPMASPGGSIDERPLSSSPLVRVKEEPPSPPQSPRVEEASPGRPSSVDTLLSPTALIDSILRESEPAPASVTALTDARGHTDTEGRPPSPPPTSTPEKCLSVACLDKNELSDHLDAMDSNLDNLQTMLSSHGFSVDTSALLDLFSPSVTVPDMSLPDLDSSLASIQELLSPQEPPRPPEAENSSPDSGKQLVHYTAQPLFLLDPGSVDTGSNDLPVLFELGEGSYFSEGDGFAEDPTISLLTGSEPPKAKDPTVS
# Chain of SPIB (Q01892 whole entry): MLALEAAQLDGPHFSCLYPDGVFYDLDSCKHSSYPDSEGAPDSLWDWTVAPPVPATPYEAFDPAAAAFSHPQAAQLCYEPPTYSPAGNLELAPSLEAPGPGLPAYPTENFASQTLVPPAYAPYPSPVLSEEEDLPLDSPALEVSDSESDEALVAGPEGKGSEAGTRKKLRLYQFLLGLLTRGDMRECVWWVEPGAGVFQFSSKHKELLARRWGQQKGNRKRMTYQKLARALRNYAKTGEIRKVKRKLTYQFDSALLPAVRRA
# Chain of ETV5 (P41161 whole entry): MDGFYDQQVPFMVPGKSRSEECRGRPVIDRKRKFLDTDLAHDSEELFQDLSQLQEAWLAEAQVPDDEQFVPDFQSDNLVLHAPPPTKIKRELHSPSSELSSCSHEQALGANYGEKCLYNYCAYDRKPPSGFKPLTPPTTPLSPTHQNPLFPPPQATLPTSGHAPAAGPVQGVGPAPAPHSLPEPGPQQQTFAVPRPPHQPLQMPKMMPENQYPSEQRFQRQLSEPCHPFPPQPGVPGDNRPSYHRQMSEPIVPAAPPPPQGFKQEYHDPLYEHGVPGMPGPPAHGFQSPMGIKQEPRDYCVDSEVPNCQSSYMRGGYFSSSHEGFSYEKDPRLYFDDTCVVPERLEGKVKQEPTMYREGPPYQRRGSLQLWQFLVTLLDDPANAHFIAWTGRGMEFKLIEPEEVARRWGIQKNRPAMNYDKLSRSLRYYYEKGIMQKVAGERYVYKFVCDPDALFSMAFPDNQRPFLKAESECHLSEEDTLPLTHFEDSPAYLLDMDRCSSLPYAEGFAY
sequence,measurement,setting,value
GCTCGT,binding signal,FLI1,"1.19 fold enrichment (6-mer frequency, TF over GST control)"
same,binding signal,ELK1,"1.16 fold enrichment (6-mer frequency, TF over GST control)"
same,binding signal,GABPA,"1.26 fold enrichment (6-mer frequency, TF over GST control)"
same,binding signal,ERG,"1.12 fold enrichment (6-mer frequency, TF over GST control)"
same,binding signal,ELF1,"1.15 fold enrichment (6-mer frequency, TF over GST control)"
same,binding signal,EHF,"1.14 fold enrichment (6-mer frequency, TF over GST control)"
same,binding signal,SPI1,"1.12 fold enrichment (6-mer frequency, TF over GST control)"
same,binding signal,SPIB,"1.16 fold enrichment (6-mer frequency, TF over GST control)"
same,binding signal,FEV,"1.06 fold enrichment (6-mer frequency, TF over GST control)"
same,binding signal,ETV5,"1.17 fold enrichment (6-mer frequency, TF over GST control)"
same,binding signal,HSF1,"1.07 fold enrichment (6-mer frequency, TF over GST control)"
same,binding signal,SPIC,"1.14 fold enrichment (6-mer frequency, TF over GST control)"
same,binding signal,ELF4,"1.24 fold enrichment (6-mer frequency, TF over GST control)"
same,binding signal,ELK4,"1.11 fold enrichment (6-mer frequency, TF over GST control)"
same,binding signal,ETV2,"1.29 fold enrichment (6-mer frequency, TF over GST control)"
same,binding signal,ELF3,"1.16 fold enrichment (6-mer frequency, TF over GST control)"
same,binding signal,ETV1,"1.15 fold enrichment (6-mer frequency, TF over GST control)"

# — PMC7862700, “An all-to-all approach to the identification of sequence-specific readers for epigenetic DNA modifications on cytosine”
